This is a sample that favours compounds with a hit; in the whole collection about 1.2% have one here.
RGS7-Gao: RGS7-Galphao binding modulators, primary screen, biochemical, multiplexed bead flow cytometry; Guanine nucleotide-binding protein G(o) subunit alpha (Homo sapiens), P09471; actives lie on both sides; binding response (% of control), % at 10 µM; 0.35% of 220,000 active; AID 1439, 2008; in the data active = binding response below about 49% or above about 150%;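 note: fluorescent Galphao held in activated GDP-AlF4 state binding bead-coupled RGS7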
GSH bead fluor: compound fluorescence on glutathione beads, profiling panel, artefact control, biophysical, 488/530 nm, flow cytometry. GSH beads flow cytometry, compound fluorescence 488/530 nm; active compounds read high. fluorescence (KMESF) at 10 µM. 0.25% of 190,000 active; in the data active = fluorescence above about 89;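 note: glutathione beads carrying GST-tagged Bcl family fusion proteins plus one bare bead set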
RGS4-Gao reg: modulators of RGS4 binding to Galphao, primary screen, biochemical, multiplexed bead flow cytometry; Guanine nucleotide-binding protein G(o) subunit alpha (Homo sapiens), P09471; actives lie on both sides; binding response (% of control), % at 10 µM; 0.33% of 220,000 active; AID 1415, 2008; in the data active = binding response below about 49% or above about 150%; inactive = in between;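 note: fluorescent Galphao activated with aluminum fluoride binding bead-coupled RGS4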
RGS16-Gao: modulators of RGS16 binding to Galphao, primary screen, biochemical, human proteins, multiplexed bead flow cytometry | binding response (% of control), % at 10 µM | Regulator of G-protein signaling 16 (Homo sapiens) + Guanine nucleotide-binding protein … | 0.38% of 220,000 active | bead-based flow cytometry RGS16-Galphao binding, fluorescence; actives lie on both sides;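 note: Galphao activated by GDP with aluminum fluoride before binding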
RGS8-Gao: RGS8-Galphao binding modulators, primary screen, biochemical, multiplexed bead flow cytometry | actives lie on both sides | response (percent of control binding), % at 10 µM | 0.34% of 220,000 active | AID 1423, 2008; in the data active = response below about 60% or above about 140%; inactive = in between;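 note: Galphao activated as the GDP aluminium fluoride complex binding bead-coupled RGS8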
Avidin bead fluor: green autofluorescence of compounds with avidin beads – biophysical, 488/530 nm, flow cytometry, artefact control, profiling panel. compound fluorescence 488/530 nm; active compounds read high. fluorescence (KMESF) at 10 µM. 0.38% of 220,000 active. AID 1775, 2009; in the data active = fluorescence above about 47
RGS-Gao: modulators of RGS–Galpha-o binding, primary screen, biochemical, multiplexed beads, flow cytometry, RGS4/7/8/16/19; shares compounds with RGS16-Gao; RGS4–Galpha-o binding response, % at 10 µM; multiplexed bead flow cytometry; 99% of 1,600 active;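 note: fluorescently labeled Galpha-o bound to GDP with aluminium fluoride binding biotinylated RGS beads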
Biotin-avidin: disruption of biotin probe capture by avidin, counter-screen for RGS protein interaction modulators, biochemical, flow cytometry, bead-based; shares compounds with RGS16-Gao; streptavidin beads, fluorescein-biotin binding; inhibition, % at 10 µM; 1,700 tested, under 10 active; AID 1783, 2009;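 active = inhibition above 50%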;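 note: median green fluorescence of gated singlet beads compared with DMSO control wells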
RGS8-Gao single: RGS8-Galphao binding modulators, confirmation, biochemical, multiplexed bead flow cytometry, single concentration; shares compounds with RGS16-Gao; bead-based flow cytometry RGS8-Galphao binding, fluorescence; actives lie on both sides; binding response (% of control), % at 10 µM; 3% of 1,700 active; AID 1836, 2009; in the data active = binding response below about 72% or above about 130%; inactive = in between;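 note: Galphao activated as GDP AlF4 complex before binding bead RGS8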
RGS7-Gao confirm: RGS7-Galphao binding modulators, confirmation, biochemical, multiplexed bead flow cytometry, single concentration; shares compounds with RGS16-Gao; bead-based flow cytometry RGS7-Galphao binding; actives lie on both sides; response (percent of control binding), % at 10 µM; 7.8% of 1,700 active; in the data active = response below about 75% or above about 130%; inactive = in between;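 note: fluorescent Galphao activated with GDP and aluminum fluoride binding bead-coupled RGS7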
RGS16-Gao conf: modulators of RGS16-Galphao protein binding, confirmation, biochemical, single concentration, multiplexed bead flow cytometry; shares compounds with RGS16-Gao; response (% of control binding), % at 10 µM; bead-based flow cytometry; actives lie on both sides; 4% of 1,700 active; in the data active = response below about 74% or above about 130%; inactive = in between;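 note: Galphao activated as the GDP aluminium fluoride complex binding bead-coupled RGS16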
RGS4-Gao single: modulators of RGS4-Galphao protein binding, confirmation, biochemical, single concentration, multiplexed bead flow cytometry. 4% of 1,700 active. actives lie on both sides. binding response (% of control), % at 10 µM. shares compounds with RGS16-Gao; in the data active = binding response below about 74% or above about 130%; inactive = in between
RGS19-Gao single: regulators of RGS19-Galphao binding, confirmation, biochemical, single point, multiplexed bead flow cytometry. shares compounds with RGS16-Gao. bead-based flow cytometry RGS19-Galphao binding; actives lie on both sides. response (percent of control binding), % at 10 µM. 5% of 1,700 active. AID 1841, 2009; in the data active = response below about 50% or above about 160%; inactive = in between
Target sequence (P09471 whole entry, looked up): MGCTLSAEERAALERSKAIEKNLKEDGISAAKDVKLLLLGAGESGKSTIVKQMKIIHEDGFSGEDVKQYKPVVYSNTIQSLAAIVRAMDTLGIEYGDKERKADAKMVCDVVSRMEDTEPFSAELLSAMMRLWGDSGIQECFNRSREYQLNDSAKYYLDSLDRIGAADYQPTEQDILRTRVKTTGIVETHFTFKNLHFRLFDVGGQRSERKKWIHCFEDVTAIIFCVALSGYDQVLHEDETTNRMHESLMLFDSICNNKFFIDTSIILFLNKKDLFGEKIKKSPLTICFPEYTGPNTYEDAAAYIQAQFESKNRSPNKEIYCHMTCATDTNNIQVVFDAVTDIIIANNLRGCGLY
Target sequence (P49795 whole entry, looked up): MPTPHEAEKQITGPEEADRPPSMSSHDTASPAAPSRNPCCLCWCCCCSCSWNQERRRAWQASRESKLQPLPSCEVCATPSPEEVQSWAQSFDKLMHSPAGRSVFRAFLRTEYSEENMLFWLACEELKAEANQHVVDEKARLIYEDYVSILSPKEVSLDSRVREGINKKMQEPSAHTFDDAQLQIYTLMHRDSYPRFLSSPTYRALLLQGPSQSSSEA
A number is an active result; [ ] = dose if it differs, or a comment. Unless noted, the rule behind the calls is not given here.

How did COc1cc2c(-c3ccc(O)cc3)nc3c(c(C)nn3-c3ccccc3)c2cc1OC do in these assays?
RGS7-Gao: inactive; GSH bead fluor: inactive; RGS4-Gao reg: 200[activator]; RGS16-Gao: inactive; RGS8-Gao: inactive; Avidin bead fluor: inactive; Biotin-avidin: inactive; RGS8-Gao single: inactive; RGS7-Gao confirm: inactive; RGS16-Gao conf: inactive; RGS4-Gao single: inactive; RGS19-Gao single: inactive

Results for COc1ccccc1NS(=O)(=O)c1cc(NC(=O)c2ccncc2)ccc1N1CCOCC1 ?
RGS7-Gao: inactive; GSH bead fluor: inactive; RGS4-Gao reg: inactive; RGS16-Gao: 21.6; RGS8-Gao: inactive; Avidin bead fluor: inactive; RGS-Gao: 94.9; Biotin-avidin: inactive; RGS8-Gao single: inactive; RGS7-Gao confirm: inactive; RGS16-Gao conf: inactive; RGS4-Gao single: inactive; RGS19-Gao single: inactive

What do the screens show for `COc1ccc(/C=C/C(=O)Oc2cccc(/C=N/NC(=O)Cc3ccc(Br)cc3)c2)cc1`?
RGS7-Gao: inconclusive; RGS4-Gao reg: inactive; RGS16-Gao: inactive; RGS8-Gao: inactive; Avidin bead fluor: inactive

What do the screens show for `CC1CN/C(=C\C(=O)c2ccccc2)C(=O)N1` (stereo not drawn)?
RGS7-Gao: 43.7; GSH bead fluor: inactive; RGS4-Gao reg: 49.4; RGS16-Gao: inactive; RGS8-Gao: 56.4; Avidin bead fluor: inactive; Biotin-avidin: inactive; RGS8-Gao single: inactive; RGS7-Gao confirm: inactive; RGS16-Gao conf: inactive; RGS4-Gao single: inactive; RGS19-Gao single: inactive

Results for CCc1ccc(NC(=O)CSc2nnc(Cn3c(=O)sc4ccccc43)n2C)cc1 ?
RGS7-Gao: inactive; GSH bead fluor: inactive; RGS4-Gao reg: inactive; RGS16-Gao: inactive; RGS8-Gao: inactive; Avidin bead fluor: inactive

How did COc1cc(-c2cc(C(=O)O)c3cc4c(cc3n2)OCCO4)cc(OC)c1OC do in these assays?
GSH bead fluor: inactive; Biotin-avidin: inactive; RGS8-Gao single: inactive; RGS7-Gao confirm: inactive; RGS16-Gao conf: inactive; RGS4-Gao single: inactive; RGS19-Gao single: inactive

High-throughput results deposited in PubChem BioAssay by NMMLSC.
